# PubChem BioAssay (NCI)
# About 83,000 compounds went through this panel and 20% of them were active in at least one assay; those are over-represented in the sample as a whole.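 Negative percent growth values reflect cell death: -40 means 40% of the cells present at the start died, and -100 means all died.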 A number with no mark means an inactive call. Active and inactive are the calls of the source. The calls were made as follows: active = growth percent below 10; inactive = the rest.
# Columns and labels:
# Assay in all cases: NCI-60 one-dose screen, 48 h (100 = growth as untreated, 0 = no growth, -100 = all killed)
# Details in all cases: 10 µM unless noted
# [1] = system: NCI-H23 lung
# [2] = system: NCI-H226 lung
# [3] = system: NCI-H322M lung
# [4] = system: HOP-62 NSCLC
# [5] = system: NCI-H460 lung
# [6] = system: HOP-92 NSCLC
# [7] = system: NCI-H522 lung
# [8] = system: A549/ATCC NSCLC
# [9] = system: 786-0 renal
# [10] = system: COLO 205 colon
# [11] = system: DU-145 prostate
# [12] = system: K-562 leukemia
# [13] = system: MALME-3M melanoma
# [14] = system: MDA-MB-231 breast
# [15] = system: RXF 393 renal
# [16] = system: SF-268 CNS
# [17] = system: SF-295 CNS
# [18] = system: SF-539 CNS
# [19] = system: UACC-257 melanoma
# [20] = system: M14 melanoma
SMILES,growth [1],growth [2],growth [3],growth [4],growth [5],growth [6],growth [7],growth [8],growth [9],growth [10],growth [11],growth [12],growth [13],growth [14],growth [15],growth [16],growth [17],growth [18],growth [19],growth [20]
COc1ccc(-c2cs/c(=N\N=C\c3ccc(O)cc3O)n2/N=C/c2ccc(O)cc2O)cc1,-28.5% (active),-30.5% (active),5.37% (active),-38.5% (active),-10.5% (active),2.31% (active),-35.6% (active),-21.5% (active),6.51% (active),-81.1% (active),4.25% (active),-4.98% (active),-22.5% (active),1.96% (active),-35.6% (active),4.27% (active),-24.4% (active),-33.1% (active),-3.6% (active),-19% (active)
CN(CCC#N)C(=O)Nc1ccccc1,101%,106%,107%,98.8%,112%,114%,79.8%,101%,101%,112%,115%,96.2%,100%,116%,114%,106%,109%,105%,94.1%,109%
C#CCN(CCCOc1ccc(Cl)cc1Cl)CCCSC(=O)CCCCCN1/C(=C\C=C2/CCCC(/C=C/C3=[N+](CCCCCC(=O)[O-])c4ccccc4C3(C)C)=C2Cl)C(C)(C)c2ccccc21,45.3%,-10.9% (active),83.7%,30.7%,11.8%,13.7%,-10.3% (active),66%,25.4%,32.8%,47%,0.955% (active),-56.2% (active),-6.25% (active),-45.2% (active),7.44% (active),53.3%,-50.2% (active),30.8%,49.7%
Cc1cc(C)cc(Nc2nccc(-c3c(-c4ccc(F)cc4)ncn3C3CCNCC3)n2)c1,43.1%,32.3%,32.2%,25.4%,-5.36% (active),26.7%,-36.2% (active),6.65% (active),11.8%,-66% (active),9.38% (active),-33.3% (active),-36.1% (active),7.44% (active),18.3%,28.4%,5.75% (active),31.3%,-50.6% (active),-86.4% (active)
O=C1c2ccccc2C(=O)c2c1oc1c2c(=O)[nH]c2ccccc21,66%,78.5%,89.3%,119%,68.3%,71.4%,54.8%,97.2%,102%,109%,82%,55.2%,124%,10.3%,97.2%,91%,92.7%,90.3%,112%,73.4%
O=C(O)CCNC1CCCCC1,90.4%,93.9%,115%,91.6%,99.3%,100%,79.7%,102%,101%,95.8%,112%,100%,144%,100%,137%,97.8%,131%,95.7%,20.9%,93.3%
O=C(O)c1cn(C2CC2)c2cc(N3CCN(C(=O)CSc4nnc(-c5ccc(Cl)cc5)n4-c4ccccc4)CC3)c(F)cc2c1=O,96.2%,98.8%,110%,80.7%,104%,79.6%,72.7%,94.3%,104%,109%,108%,96.1%,114%,106%,113%,103%,107%,105%,96.4%,109%
COc1cc(NC(=O)COc2cc(C)nc3ccc(OC)cc23)cc(OC)c1,86.9%,87.1%,94%,91.3%,95%,94.1%,75%,87%,97.1%,69.4%,97.8%,79.1%,82.8%,80%,94.2%,94.5%,96.8%,76.1%,82%,94.8%
CCOC(=O)C1=C(C)n2nc(CC#N)c(C#N)c2NC1c1ccc(Cl)cc1 (stereo not given),86.3%,81.8%,91.7%,91.5%,105%,90%,95.4%,104%,106%,103%,97.2%,115%,87.4%,88.8%,100%,87.3%,102%,96.8%,114%,91.2%
O=c1[nH]nc(-c2ccccc2)c2sc(NC(=S)Nc3ccc(Cl)cc3)nc12,86%,89.3%,100%,79.4%,97.6%,97.2%,68.6%,90.7%,92.5%,101%,94.8%,80.6%,105%,101%,102%,93.3%,98.3%,98%,104%,97.4%
C[C@@H]1C(=O)[C@@H]2C[C@@H](O)[C@@H](O)C[C@]2(C)[C@H]2CC[C@@]3(C)C(=C12)CC[C@@H]3[C@@](C)(O)[C@H](O)CCC(C)(C)O,103%,99.5%,95.2%,91%,105%,97.5%,89%,92.8%,100%,117%,99.2%,94.9%,103%,107%,116%,98.2%,108%,103%,-10.5% (active),105%
COc1ccc2[nH]c3nc4cnccc4cc3c2c1,95.2%,111%,105%,96.3%,103%,139%,87.3%,99.6%,104%,111%,101%,111%,108%,109%,123%,106%,114%,102%,122%,102%
O=c1[nH]nc(-c2ccc(Br)cc2)c2sc(NC(=S)Nc3ccc(Cl)cc3)nc12,84.1%,94.4%,95.3%,104%,102%,92.7%,94.1%,102%,102%,124%,110%,98.6%,94.2%,92.4%,111%,100%,96.8%,103%,113%,95.3%
O=CN1N=C(c2ccc3c(c2)OCO3)CC1c1cccc(Nc2ccnc3cc(C(F)(F)F)ccc23)c1 (stereo not given),68.9%,69.2%,107%,81.2%,86.4%,73%,68.3%,83.9%,90.7%,67.5%,86.4%,37%,101%,78.2%,86.4%,65.4%,83.1%,90.5%,86.8%,78.6%
Nc1cccc(C(=O)Nc2ccc3c(O)c(N=Nc4ccc(N=Nc5ccc(S(=O)(=O)O)cc5)cc4)c(S(=O)(=O)O)cc3c2)c1,104%,109%,94.5%,96%,106%,97.7%,84.5%,97.5%,98.1%,121%,107%,76.2%,97.1%,103%,121%,101%,103%,99.9%,100%,98.3%
